Test results: PubChem BioAssay (NCI)
About 79,000 compounds went through this panel and 15% of them were active in at least one assay; those are over-represented in the sample as a whole. Active and inactive are the calls of the source. Rule as the data show it: active = growth inhibition above about 70%; inactive = the rest.

Legend:
[1] = NCI Yeast Anticancer Drug Screen. Data for the rad52 strain (AID 147);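 also: 0% = growth of vehicle-treated control cultures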; conditions: S. cerevisiae rad52 mutant growth inhibition, hits give high values
Method in brief: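 Here a repair-compromised yeast strain receives each compound; its growth is then quantified and normalised to vehicle-only controls.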

[2] = NCI Yeast Anticancer Drug Screen. Data for the wt1 strain (AID 149);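 also: 0% = growth of vehicle-treated wt1 cultures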; conditions: S. cerevisiae wt1 strain (SPY 50644) growth inhibition, hits give high values
Method in brief: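 Measured: growth of wt1 yeast under compound versus vehicle treatment, reported as inhibition.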

[3] = NCI Yeast Anticancer Drug Screen. Data for the rad50EPP+ strain (AID 151);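 also: 0% = growth of vehicle-treated control cultures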; conditions: S. cerevisiae rad50 mutant strain, hits give high values
Method in brief: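 Read-out is yeast growth inhibition relative to vehicle; cells used were the rad50EPP+ strain.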

[4] = NCI Yeast Anticancer Drug Screen. Data for the mgt1 strain (AID 153); conditions: S. cerevisiae mgt1 mutant growth inhibition, hits give high values
Method in brief: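 Measured: inhibition of mgt1 yeast growth by compound, normalized to vehicle-treated cultures.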

[5] = NCI Yeast Anticancer Drug Screen. Data for the rad50 strain (AID 155);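 also: 0% = growth of vehicle-only cultures of the same strain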; conditions: S. cerevisiae rad50 strain growth inhibition, hits give high values
Method in brief: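 Growth of the mutant yeast was measured after compound exposure and referenced to vehicle-treated cultures.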

[6] = NCI Yeast Anticancer Drug Screen. Data for the mec2-1 strain (AID 157); conditions: S. cerevisiae mec2-1 strain, hits give high values
Method in brief: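 Using mec2-1 yeast: add compound, measure growth, express inhibition versus vehicle-treated cultures.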

[7] = NCI Yeast Anticancer Drug Screen. Data for the rad14 strain (AID 159);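 also: 0% = growth of vehicle-treated control cultures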; conditions: S. cerevisiae rad14 strain growth inhibition, hits give high values
Method in brief: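 Here, inhibition of yeast growth was measured after compound exposure, using a strain with a genetic defect in DNA damage repair and vehicle-treated cultures as the reference.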

[8] = NCI Yeast Anticancer Drug Screen. Data for the sgs1 mgt1 strain (AID 161);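 also: 0% = growth of cultures given vehicle only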; conditions: S. cerevisiae sgs1 mgt1 strain, hits give high values
Method in brief: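 Yeast cells carrying a defined DNA-repair defect were exposed to test compounds. Growth inhibition was measured relative to vehicle-treated controls.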

[9] = NCI Yeast Anticancer Drug Screen. Data for the CLN2oe strain (AID 163);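 also: 0% = growth of vehicle-only control cultures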; conditions: S. cerevisiae CLN2oe strain, hits give high values
Method in brief: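 Whole-cell yeast growth assay. A strain engineered for altered cell-cycle control received compound, and inhibition relative to vehicle-treated cultures was recorded.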

[10] = NCI Yeast Anticancer Drug Screen. Data for the cln2 rad14 strain (AID 165);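 also: 0% = growth equal to vehicle treated cultures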; conditions: S. cerevisiae cln2 rad14 strain, hits give high values
Method in brief: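 Yeast strain cln2 rad14, bearing defects in cell cycle control and DNA repair, serves as the test system; values reflect growth inhibition compared with vehicle.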

[11] = NCI Yeast Anticancer Drug Screen. Data for the bub3 strain (AID 167); conditions: S. cerevisiae bub3 mutant strain, hits give high values
Method in brief: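 Whole-cell yeast assay. The mutant strain was incubated with compounds, and growth inhibition was determined by comparison with vehicle-treated cells.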

[12] = NCI Yeast Anticancer Drug Screen. Data for the wt2 strain (AID 169);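 also: 0% = growth of vehicle-treated yeast cultures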; conditions: S. cerevisiae wt2 strain growth inhibition, hits give high values
Method in brief: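 Treated yeast vs. vehicle-treated yeast: growth inhibition determined.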

[13] = NCI Yeast Anticancer Drug Screen. Data for the mlh1 strain (AID 171);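 also: 0% = growth of vehicle-treated control cultures of the same strain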; conditions: S. cerevisiae mlh1 strain growth inhibition, hits give high values
Method in brief: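 A yeast strain with a defined genetic lesion serves as the test organism. Cultures receive compound or vehicle, and growth is measured.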

[14] = NCI Yeast Anticancer Drug Screen. Data for the sgs1 strain (AID 173);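 also: 0% = growth of vehicle-only control cultures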; conditions: S. cerevisiae sgs1 mutant, hits give high values
Method in brief: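 A genetically defined yeast mutant is incubated with the test compound, and its growth is compared to that of the same strain given vehicle.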

[15] = NCI Yeast Anticancer Drug Screen. Data for the mlh1 rad18 strain (AID 175); conditions: S. cerevisiae mlh1 rad18 strain growth inhibition, hits give high values
Method in brief: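 Steps: expose repair-defective yeast to compound; measure growth; express inhibition against vehicle-treated controls.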

[16] = NCI Yeast Anticancer Drug Screen. Data for the rad18 strain (AID 177); conditions: S. cerevisiae rad18 mutant growth inhibition, hits give high values
Method in brief: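 Measured value is growth inhibition of a yeast strain bearing a DNA repair alteration, referenced to vehicle-treated cells.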

[17] = at 5.0 µM (retest, dose inferred, filed as 0.5)
[18] = at 50.0 µM (retest, dose inferred, filed as 5.0)

Measured: growth inhibition

COC(=O)CC1CCc2c(ccc3ccccc23)C1(C)C(=O)OC (stereo unspecified)
active: [8]; [18] 80% | [11]; [18] 75% | [11]; at 100.0 µM 71% | [14]; at 100.0 µM 79%
inactive: [1]; at 1.2 µM -1% | [1]; at 3.7 µM 2% | [1]; at 11.0 µM 14% | [1]; at 33.0 µM 5% | [1]; at 100.0 µM 32% | [2]; at 1.2 µM -2% | [2]; at 3.7 µM -4% | [2]; at 11.0 µM 7% | [2]; at 33.0 µM -10% | [2]; at 100.0 µM -1% | [3]; at 1.2 µM 5% | [3]; at 3.7 µM 16% | [3]; at 11.0 µM 16% | [3]; at 33.0 µM 48% | [3]; at 100.0 µM 45% | [4]; at 1.2 µM -3% | [4]; at 3.7 µM 0% | [4]; at 11.0 µM -2% | [4]; at 33.0 µM 17% | [4]; at 100.0 µM 53% | [5]; at 1.2 µM 1% | [5]; at 3.7 µM 2% | [5]; [17] -5% | [5]; at 11.0 µM 10% | [5]; at 33.0 µM 15% | [5]; [18] 21% | [5]; at 50.0 µM 15.3% | [5]; at 100.0 µM 37% | [6]; at 1.2 µM -3% | [6]; at 3.7 µM -2% | [6]; [17] -5% | [6]; at 11.0 µM -2% | [6]; at 33.0 µM -7% | [6]; [18] 28% | [6]; at 50.0 µM -1.05% | [6]; at 100.0 µM 6% | [7]; at 1.2 µM -2% | [7]; at 3.7 µM 1% | [7]; at 11.0 µM 2% | [7]; at 33.0 µM -5% | [7]; at 100.0 µM 10% | [8]; [17] -2% | [8]; at 50.0 µM 66% | [9]; at 1.2 µM -4% | [9]; at 3.7 µM -5% | [9]; at 11.0 µM -11% | [9]; at 33.0 µM -21% | [9]; at 100.0 µM 0% | [10]; [17] -3% | [10]; [18] 11% | [10]; at 50.0 µM 1.4% | [11]; at 1.2 µM 3% | [11]; at 3.7 µM 2% | [11]; [17] 2% | [11]; at 11.0 µM 6% | [11]; at 33.0 µM 46% | [11]; at 50.0 µM 63.5% | [12]; at 1.2 µM 1% | [12]; at 3.7 µM -8% | [12]; at 11.0 µM -1% | [12]; at 33.0 µM -5% | [12]; at 100.0 µM 12% | [13]; at 1.2 µM -5% | [13]; at 3.7 µM -2% | [13]; at 11.0 µM 0% | [13]; at 33.0 µM 14% | [13]; at 100.0 µM 57% | [14]; at 1.2 µM -24% | [14]; at 3.7 µM -30% | [14]; at 11.0 µM -18% | [14]; at 33.0 µM 13% | [15]; [17] -3% | [15]; [18] 54% | [15]; at 50.0 µM 27.6% | [16]; at 1.2 µM -10% | [16]; at 3.7 µM -4% | [16]; at 11.0 µM -2% | [16]; at 33.0 µM -3% | [16]; at 100.0 µM 20%

CN1C(=O)c2ccc3ccccc3c2C1=O
active: [5]; at 50.0 µM 84.5% | [5]; at 100.0 µM 70%
inactive: [1]; at 1.2 µM 7% | [1]; at 3.7 µM 11% | [1]; at 11.0 µM 35% | [1]; at 33.0 µM 53% | [1]; at 100.0 µM 68% | [2]; at 1.2 µM 2% | [2]; at 3.7 µM 3% | [2]; at 11.0 µM 17% | [2]; at 33.0 µM 25% | [2]; at 100.0 µM 25% | [3]; at 1.2 µM 8% | [3]; at 3.7 µM 12% | [3]; at 11.0 µM 42% | [3]; at 33.0 µM 58% | [3]; at 100.0 µM 52% | [4]; at 1.2 µM 1% | [4]; at 3.7 µM 1% | [4]; at 11.0 µM 20% | [4]; at 33.0 µM 18% | [4]; at 100.0 µM 25% | [5]; at 1.2 µM 12% | [5]; at 3.7 µM 32% | [5]; [17] 4% | [5]; at 11.0 µM 61% | [5]; at 33.0 µM 63% | [5]; [18] 62% | [6]; at 1.2 µM -5% | [6]; at 3.7 µM 0% | [6]; [17] 0% | [6]; at 11.0 µM 0% | [6]; at 33.0 µM 17% | [6]; [18] 29% | [6]; at 50.0 µM 41.9% | [6]; at 100.0 µM 26% | [7]; at 1.2 µM 3% | [7]; at 3.7 µM 8% | [7]; at 11.0 µM 20% | [7]; at 33.0 µM 32% | [7]; at 100.0 µM 43% | [8]; [17] 27% | [8]; [18] 54% | [8]; at 50.0 µM 43% | [9]; at 1.2 µM 3% | [9]; at 3.7 µM 6% | [9]; at 11.0 µM 18% | [9]; at 33.0 µM 21% | [9]; at 100.0 µM 27% | [10]; [17] -39% | [10]; [18] 6% | [10]; at 50.0 µM 33.4% | [11]; at 1.2 µM 6% | [11]; at 3.7 µM 8% | [11]; [17] 4% | [11]; at 11.0 µM 37% | [11]; at 33.0 µM 35% | [11]; [18] 37% | [11]; at 50.0 µM 48.8% | [11]; at 100.0 µM 32% | [12]; at 1.2 µM 2% | [12]; at 3.7 µM 3% | [12]; at 11.0 µM 12% | [12]; at 33.0 µM 24% | [12]; at 100.0 µM 39% | [13]; at 1.2 µM 2% | [13]; at 3.7 µM 3% | [13]; at 11.0 µM 22% | [13]; at 33.0 µM 29% | [13]; at 100.0 µM 27% | [14]; at 1.2 µM 0% | [14]; at 3.7 µM 1% | [14]; at 11.0 µM 14% | [14]; at 33.0 µM 25% | [14]; at 100.0 µM 42% | [15]; [17] -25% | [15]; [18] 40% | [15]; at 50.0 µM 23.3% | [16]; at 1.2 µM 6% | [16]; at 3.7 µM 15% | [16]; at 11.0 µM 45% | [16]; at 33.0 µM 39% | [16]; at 100.0 µM 35%
